The results in this text go back to PubChem BioAssay (NCI).

Test systems include T-47D breast; BT-549 breast; MDA-MB-435 melanoma; SW-620 colon; MCF7 breast; HCT-116 colon; HCC-2998 colon; KM12 colon.
Assay in all cases: NCI-60 one-dose screen, 48 h (100 = growth as untreated, 0 = no growth, -100 = all killed)
Common to all, as to settings: 10 µM unless noted

Structures are written as SMILES. This is part of a sample that, as a whole, favours compounds with a hit. Of some 83,000 tested, about 20% had one in any assay.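 Each cell line was grown in a 96-well plate and treated with one concentration of compound for 48 hours. Values below 10 were considered active.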 Values without a mark were called inactive. Calls of active or inactive are those of the source.

With `Cc1nc2ccccc2n1CC1NC(=O)NC1=O` (stereo not given), the growth in the test on T-47D breast is 103%; with BT-549 breast, 107%; with MDA-MB-435 melanoma, 99.8%; with SW-620 colon, 97.6%; in the test on MCF7 breast, 96.2%; in the test with HCT-116 colon it was 106%. Also, the growth was 115% with HCC-2998 colon and 102% with KM12 colon.
On to `CSc1n(Cc2ccc3ccccc3c2)c(C)c[n+]1Cc1ccc2ccccc2c1`, for which the growth with T-47D breast is 0.45% (active); in the test with BT-549 breast, -23.4% (active); in the test with MDA-MB-435 melanoma it was -66.2% (active); in the test on SW-620 colon, 0.772% (active); in the test on MCF7 breast, -62.8% (active); in the test on HCT-116 colon, -0.907% (active). Further, the growth was -91.1% (active) in the test with HCC-2998 colon and -82.5% (active) in the test with KM12 colon.
Take `Cc1ccc(C(=O)COc2cccc(/C=C3\Oc4ccccc4C3=O)c2)cc1`: the growth with T-47D breast is 50.3%; in the test with BT-549 breast it was 124%; in the test with MDA-MB-435 melanoma it was 90.2%; with SW-620 colon it was 123%; with MCF7 breast it was 116%; in the test on HCT-116 colon it was 94.2%. Besides, the figures for the growth in the test with HCC-2998 colon and in the test on KM12 colon were 108% and 100%, respectively.
As for `CN(C)CC1=NC2SC=C(c3ccccc3)C2C(=O)N1CC#N` (stereo not given), the growth with T-47D breast was 86.8%; in the test on BT-549 breast, 118%; with MDA-MB-435 melanoma, 95.3%; in the test on SW-620 colon, 104%; in the test with MCF7 breast it was 121%; in the test on HCT-116 colon, 103%. Also, the growth with HCC-2998 colon was 97.5%; with KM12 colon, 101%.
Consider `O=C(Nc1cccc(Oc2nnc(Cl)c3ccccc23)c1)Nc1ccc(Cl)c(C(F)(F)F)c1`, for which the growth with T-47D breast was -24.6% (active); in the test on BT-549 breast it was -37.2% (active); in the test on MDA-MB-435 melanoma it was -78.4% (active); with SW-620 colon it was -62.9% (active); in the test on MCF7 breast, -35.6% (active); in the test on HCT-116 colon, -71.6% (active). For the same molecule, the growth with HCC-2998 colon is -86.5% (active); in the test with KM12 colon, -60.1% (active).
Turning to `O=C(CSc1nnc(-c2ccc(NC(=O)c3cccnc3)cc2)o1)Nc1cccc(Br)c1`, the growth was 56.5% in the test on T-47D breast; 109% in the test with BT-549 breast; 94.3% in the test with MDA-MB-435 melanoma; 96.8% in the test with SW-620 colon; 90.3% in the test with MCF7 breast; 58.7% in the test on HCT-116 colon. For the same molecule, the growth was 106% in the test with HCC-2998 colon and 105% with KM12 colon.
For the molecule `Cc1ccc(Nc2nc(N)nc(CSCC(=O)NN)n2)cc1`, the growth in the test on T-47D breast was 102%; in the test with BT-549 breast, 93.6%; in the test on MDA-MB-435 melanoma it was 94.3%; in the test with SW-620 colon, 98.9%; in the test with MCF7 breast it was 94.3%; in the test on HCT-116 colon, 103%. Further, the growth is 109% with HCC-2998 colon and 98.1% in the test on KM12 colon.
Consider `Clc1cccc(Cl)c1/C=C/c1cc(/C=C/c2c(Cl)cccc2Cl)[nH]n1`, for which the growth is 57% in the test with T-47D breast; 30.7% in the test with BT-549 breast; -50% (active) in the test on MDA-MB-435 melanoma; 18.2% in the test with SW-620 colon; 20.9% in the test on MCF7 breast; 15.5% in the test with HCT-116 colon. Further, the growth in the test on HCC-2998 colon was 35.1%; in the test with KM12 colon, 24.9%.
`CCN(CC)CCN1CC(O)=C(c2nc(-c3ccc(Cl)cc3)cs2)C1=N`: the growth in the test on T-47D breast was 17.2%; with BT-549 breast, 49.9%; in the test with MDA-MB-435 melanoma, -62.4% (active); in the test on SW-620 colon, -56.2% (active); in the test on MCF7 breast it was 10.1%; in the test with HCT-116 colon, 1.48% (active). Also, the growth in the test on HCC-2998 colon was -70.7% (active); in the test with KM12 colon, 33.7%.
For `N=C1C(c2nc(-c3ccc(Br)cc3)cs2)=C(O)CN1CC1CCCO1` (stereo not given), the growth in the test on T-47D breast was 95.7%; in the test on BT-549 breast, 106%; with MDA-MB-435 melanoma, 88.8%; in the test on SW-620 colon, 60%; in the test with MCF7 breast, 78.4%; with HCT-116 colon, 25.7%. Further, the values for the growth with HCC-2998 colon and in the test on KM12 colon were 95.1% and 86.6%, respectively.
As for `CCCCCCCC/C=C\CCCCCCCCOc1ccccc1CC(=O)NCC[N+](C)(C)C`, the growth was 94.4% with T-47D breast; 77.4% with BT-549 breast; 95.6% in the test with MDA-MB-435 melanoma; 69.5% in the test on SW-620 colon; 73% with MCF7 breast; 65.8% in the test on HCT-116 colon. Moreover, the values for the growth in the test with HCC-2998 colon and with KM12 colon were 33.7% and 36.4%, respectively.
For the molecule `CN(c1ccccc1)c1ccc2c(c1)OCCC21CC1Nc1cnccc1C(=O)O` (stereo not given), the growth was 72.6% with T-47D breast; 64.8% with BT-549 breast; 82.6% with MDA-MB-435 melanoma; 80.2% with SW-620 colon; 65.8% in the test with MCF7 breast; 33% in the test on HCT-116 colon. Also, the growth was 68.2% with HCC-2998 colon and 64.2% in the test on KM12 colon.
On to `CCCCCCCCCCCCCCCCCCOc1ccc(CC(=O)OCC[N+]2(C)CCCC2)cc1`, for which the growth with T-47D breast was 95.5%; in the test on BT-549 breast, 123%; with MDA-MB-435 melanoma, 100%; in the test on SW-620 colon it was 95%; with MCF7 breast, 90.9%; in the test with HCT-116 colon, 92%. Also, the values for the growth with HCC-2998 colon and in the test with KM12 colon were 104% and 101%, respectively.
On to `COc1cc(/C=N/Nc2ncc(-c3cc4cc5c(cc4o3)OCO5)s2)cc(OC)c1OC`, for which the growth with T-47D breast was 45.9%; with BT-549 breast, 15.2%; in the test on MDA-MB-435 melanoma it was 18.9%; in the test with SW-620 colon, 55.4%; with MCF7 breast, 53.4%; in the test with HCT-116 colon it was 28.5%. Moreover, the figures for the growth in the test on HCC-2998 colon and in the test on KM12 colon were 82.1% and 23.5%, respectively.
Turning to `O=C(CC(SCc1ccccc1)c1ccccc1)c1ccccc1` (stereo not given), the growth is 74.7% with T-47D breast; 94% with BT-549 breast; 84.6% with MDA-MB-435 melanoma; 83.5% in the test with SW-620 colon; 14.6% with MCF7 breast; 37.2% in the test on HCT-116 colon. For the same molecule, the growth in the test on HCC-2998 colon was 99.9%; with KM12 colon, 84.8%.
